In all, about 35,000 sequences were measured (“fluorescence intensity (a.u.)”: median about 10,000, highest 2% from about 52,000 on). The entries come from a sample that favours the highest values as a whole.

This assay concerns the target T1, OsWOX13 (Oryza sativa, UniProt Q5QMM3 1-267).
T1 sequence: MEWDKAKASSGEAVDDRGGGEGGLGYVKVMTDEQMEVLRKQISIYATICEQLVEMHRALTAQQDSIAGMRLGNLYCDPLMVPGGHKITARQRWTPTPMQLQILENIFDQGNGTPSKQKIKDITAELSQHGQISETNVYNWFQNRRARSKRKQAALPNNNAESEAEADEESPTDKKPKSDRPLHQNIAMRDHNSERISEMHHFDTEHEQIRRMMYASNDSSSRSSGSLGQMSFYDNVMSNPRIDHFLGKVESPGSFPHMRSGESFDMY
Put plainly: protein-binding microarray (RPBM); PBS, 2% BSA, 51.3 ng/ul salmon testes DNA, 50 uM zinc acetate, 200 nM TF, 25 C, 1 h; high values mean tight binding. The settings on record: protein: recombinant; tags: N-terminal polyhistidine and DsRed monomer fusion (pET32a); label: CyDye5-dUTP incorporated in the synthesized complementary strand; 3' TTTTT single-stranded linker to array surface; dsDNA, one strand shown. The procedure, abridged: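 Per-feature fluorescence intensity (arbitrary units), read on an Axon 4000B scanner, is the binding signal. Transcription factors carrying an N-terminal polyhistidine tag and DsRed fusion were expressed in E. coli BL21-CodonPlus and purified on Ni–NTA. A custom Agilent array, made double-stranded by primer extension with Cy5-dUTP and blocked with 2% BSA, was incubated with 200 nM protein in PBS, 2% BSA, salmon testes DNA and 50 µM zinc acetate at 25 °C for 1 h and then washed.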
Consider “TCAATAAATCATAAAACAAATTTATTAAGCCTAATTAATCCGGAGTCACCTAGTGCAG”, for which the binding signal was 14000 fluorescence intensity (a.u.).

Regarding “GAACTTTACCGAATTTGTAAATTAGATGTAAACTCATTTTCGGAGTCACCTAGTGCAG”, the binding signal was 3580 fluorescence intensity (a.u.).

With “GGTGTCTTGATTGATATGATTTAAATTATTCTTGGTCTTGCGGAGTCACCTAGTGCAG”, the binding signal was 58500 fluorescence intensity (a.u.). Consider “CAAAATTAAACTTTAAAATTCAGACTTCAGACTCCAGTGCCGGAGTCACCTAGTGCAG”, for which the binding signal was 13400 fluorescence intensity (a.u.). For “GAAACGTGATTCAAATGATTATTCAGGTACAATAATCTTACGGAGTCACCTAGTGCAG”, the binding signal was 8070 fluorescence intensity (a.u.).

In the case of “GTTACTGTGATTTGTTTCACGAAGCCCCATGTTTTGAGCCCGGAGTCACCTAGTGCAG”, the binding signal is 11700 fluorescence intensity (a.u.). Under “ATTAATTATGTCATAAACTGTTGTTGATTTGTGCCAGTTTCGGAGTCACCTAGTGCAG” stands 39500 fluorescence intensity (a.u.); under “TAGGATTATGTTGGTGATGATGATGACTAGTGTGCCTGAACGGAGTCACCTAGTGCAG”, 4220 fluorescence intensity (a.u.); under “AATAATGATAACTGATAAGGGTTTGTTTAGTCTGGATGAACGGAGTCACCTAGTGCAG”, 18800 fluorescence intensity (a.u.). “AGTGATTAATGAGACAAATAGTACTTTATTGTGACAAGTACGGAGTCACCTAGTGCAG”: the binding signal is 30900 fluorescence intensity (a.u.).

Regarding “CTGAGATGCTAATTGTGTGTACACTGTTGAGCACATTTGACGGAGTCACCTAGTGCAG”, the binding signal is 3680 fluorescence intensity (a.u.). Under “AAATTTTAAATTTTAGTAAAATTTGTTCGGTCTTTCTCTCCGGAGTCACCTAGTGCAG” stands 5920 fluorescence intensity (a.u.). Under “GTCTAATTAGTCCATGATTAATTAGCCATAAGTTCTACAGCGGAGTCACCTAGTGCAG” stands 53100 fluorescence intensity (a.u.).

For the sequence “ACGGAATGAACACTAATTTACTTAATACATAGAACCACGGCGGAGTCACCTAGTGCAG”, the binding signal was 19400 fluorescence intensity (a.u.). Under “CGATGATTGTTAGTATACACTATATGTATGGTGTTTATCCCGGAGTCACCTAGTGCAG” stands 40600 fluorescence intensity (a.u.). With “GTTTAATATTTATAATTAATTTTCAAACATCCGATGTGATCGGAGTCACCTAGTGCAG” the figure was 19000 fluorescence intensity (a.u.); with “GTTATCATGATTTATATTCCCAAGGTTTGACTTAAACATTCGGAGTCACCTAGTGCAG”, 11400 fluorescence intensity (a.u.); with “TTGACCAATCAATTACTCACTGGTACGGAAAACACTATAGCGGAGTCACCTAGTGCAG”, 23300 fluorescence intensity (a.u.). Under “CAGTATATAAATAATTTGAATTAGATGAGATATATCCTAGCGGAGTCACCTAGTGCAG” stands 8160 fluorescence intensity (a.u.); under “TATAAATTTAGTTAAATATATATAAAGAAGTTTGACTTATCGGAGTCACCTAGTGCAG”, 9160 fluorescence intensity (a.u.); under “AAGATAGATAGATAGATAGATAGATAGATCGATCGATCATCGGAGTCACCTAGTGCAG”, 14900 fluorescence intensity (a.u.). “TATTAATTACAGATTGACAAAACACAAGATTTGCCTGTATCGGAGTCACCTAGTGCAG”: the binding signal was 61800 fluorescence intensity (a.u.). For the sequence “ATTAATCGCTAATTAGGATAATTAATCACTAATTAGTATTCGGAGTCACCTAGTGCAG”, the binding signal is 43700 fluorescence intensity (a.u.). Under “ATAATTGATTCAACCTCGTTCTTAATTTGATACATCCTTCCGGAGTCACCTAGTGCAG” stands 32300 fluorescence intensity (a.u.).

With “GTTAACTAATTAGGGCGTATGAACAAGTCATCGTGGCAGTCGGAGTCACCTAGTGCAG”, the binding signal is 23000 fluorescence intensity (a.u.).

For the sequence “TCGAAAATTGGTTTTGTTAATATACTAGGACTGATTTCAGCGGAGTCACCTAGTGCAG”, the binding signal was 6190 fluorescence intensity (a.u.). Under “ATATTTTGATTGAATATGACGTATCCTAGTAATTTGGACCCGGAGTCACCTAGTGCAG” stands 59700 fluorescence intensity (a.u.). Under “GATATGATGGGTACAAACTGTTATAAACTAACATGTCTATCGGAGTCACCTAGTGCAG” stands 5970 fluorescence intensity (a.u.); under “AGTTTAATGGTGATAATATGATTTCAAAATCTGACAACCGCGGAGTCACCTAGTGCAG”, 12500 fluorescence intensity (a.u.). With “TTGACATAATATAATCATGTGATATCTTATTGTAAAGATTCGGAGTCACCTAGTGCAG” the figure was 10400 fluorescence intensity (a.u.); with “TTAATTGATTAATTTCCTTAACCAAATCTTGGCGACTTGACGGAGTCACCTAGTGCAG”, 61200 fluorescence intensity (a.u.); with “GATCAATAATTGAATATATTTTAATAATAAATTTGTCTTGCGGAGTCACCTAGTGCAG”, 55500 fluorescence intensity (a.u.).

For the sequence “CTAAATTTGTAATTGTAATGTACTACTTTAATCCTTCGTACGGAGTCACCTAGTGCAG”, the binding signal is 53100 fluorescence intensity (a.u.). Regarding “GCTTAATTAGCTTGTATTTAGTTGGTTAATTTAGTGTTGTCGGAGTCACCTAGTGCAG”, the binding signal was 43600 fluorescence intensity (a.u.). With “TAAGTTAATAGATATTTAACGTTTATAATAAGATTTGTTTCGGAGTCACCTAGTGCAG” the figure was 9590 fluorescence intensity (a.u.); with “GATGTTAAGTTTTGGGCATATGATTGAATTGTCTTATATACGGAGTCACCTAGTGCAG”, 4180 fluorescence intensity (a.u.). As for “CTACTATCAATCGACCAATTCCAATCTCATCGTTACAGGACGGAGTCACCTAGTGCAG”, the binding signal is 4190 fluorescence intensity (a.u.).

With “CACATACTATACTACATTAATTATATTCTGATGAAATCCGCGGAGTCACCTAGTGCAG”, the binding signal was 4130 fluorescence intensity (a.u.). With “CCATTAAATGCACAATGACACAATTTGAGGATCAGTTTAGCGGAGTCACCTAGTGCAG” the figure was 3340 fluorescence intensity (a.u.).

In the case of “AAGATTGGGCTGTTCATTAATCAAATTATTCTATGTGTCTCGGAGTCACCTAGTGCAG”, the binding signal was 11900 fluorescence intensity (a.u.). Regarding “TTATGACCGGTTTTGATTAGTTAAGAGACGCCAGATATCTCGGAGTCACCTAGTGCAG”, the binding signal is 14300 fluorescence intensity (a.u.). With “CCCAATTAATTACAATGGGCCACACGCTCGTGGCCCAACTCGGAGTCACCTAGTGCAG” the figure was 10900 fluorescence intensity (a.u.).
